# Results taken from PubChem BioAssay (EPA / NIEHS).
# Activity calls are given as the source filed them. The calls were made as follows: active = hit-call score of the fitted dose curve at least 0.9, where 1 is the maximum; inactive = score below 0.9.
# How the values were obtained:
# [1] = APR_HepG2_NuclearSize_72hr: Apredica 72-hour HepG2 Assay for Nuclear Size (AID 2282925); conditions: high-content imaging, actives raise or lower the signal
# Summary of the method: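 HepG2 cells were exposed to compounds at ten concentrations from 0.39 to 200 uM (duplicate, 0.5% DMSO final) for 72 hr. After fixation in 3.7% formaldehyde, nuclei were stained with Hoechst 33342 (2 ug/mL) and imaged at 20x.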
# [2] = ATG_CRE_CIS: Attagene CIS-FACTORIAL HepG2 Assay for human cAMP Responsive Element (CRE) binding protein 3 (AID 2282926); conditions: HepG2 CRE cis-reporter, Attagene multiplexed mRNA; actives raise or lower the signal
# Summary of the method: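 HepG2 cells transiently transfected with cis-element-driven multiple reporter transcription units; CRE reporter mRNA measured 24 h after dosing by RT-PCR, 6-FAM labelling, HpaI digestion and capillary electrophoresis. Bidirectional fit versus DMSO baseline.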
# [3] = biological target: CCAAT/enhancer-binding protein beta (Homo sapiens) (UniProt P17676); test: ATG_C_EBP_CIS: Attagene CIS-FACTORIAL HepG2 Assay for human CCAAT/Enhancer Binding Protein (C/EBP) beta (AID 2282927); conditions: HepG2 Attagene cis-factorial transcription factor reporter; actives raise or lower the signal
# Summary of the method: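 RT-PCR/capillary electrophoresis fluorescence of reporter mRNA, 24 h post-dose, in HepG2 cells carrying transfected cis-promoter reporter units. Bidirectional curve fitting against DMSO baseline captures gain or loss of signal.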
# [4] = ATG_CMV_CIS: Attagene CIS-FACTORIAL HepG2 Assay for human CMV (Internal Marker) (AID 2282928); conditions: HepG2 CMV promoter reporter, transcription factor profiling; actives raise or lower the signal;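 also: endpoint acts as a background internal control marker rather than a target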
# Summary of the method: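 Endogenous transcription factor activity read in HepG2 via transfected cis-promoter reporter units. After 24 h dosing, reporter mRNA measured by RT-PCR/capillary electrophoresis; gain or loss of signal fit relative to DMSO.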
# [5] = ATG_DR4_LXR_CIS: Attagene CIS-FACTORIAL HepG2 Assay for human Liver X Receptor (LXR), DR4 submotif (AID 2282929); conditions: HepG2 Attagene DR4 cis-reporter, mRNA transcription; actives raise or lower the signal
# Summary of the method: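 DR4 cis-reporter in HepG2, 24 h exposure. Detection: RT-PCR, 6-FAM labelling, CE fragment analysis. Endpoint fitted bidirectionally, DMSO = baseline.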
# [6] = ATG_AP_1_CIS: Attagene CIS-FACTORIAL HepG2 Assay for human Activator Protein 1 (AP-1) (AID 2282931); conditions: HepG2 Attagene cis-factorial AP-1 reporter mRNA; actives raise or lower the signal
# Summary of the method: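 Cis-regulated reporter units transiently expressed in HepG2 report endogenous transcription-factor activity. Signal: reporter mRNA at 24 h, via RT-PCR and fluorescent capillary electrophoresis. Endpoint derived by bidirectional fitting, DMSO as negative control.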
# [7] = ATG_AP_2_CIS: Attagene CIS-FACTORIAL HepG2 Assay for human Activator Protein 2 (AP-2) (AID 2282932); conditions: HepG2 AP-2 cis-reporter, Attagene transcription factor profiling; actives raise or lower the signal
# Summary of the method: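 Bidirectional curve fitting against DMSO was applied to reporter mRNA signals from HepG2 cells 24 h after dosing. Cis-promoter reporter units, transiently transfected, were read by RT-PCR plus capillary electrophoresis.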
# [8] = ATG_BRE_CIS: Attagene CIS-FACTORIAL HepG2 Assay for human Bone Morphogenetic Protein (BMP) Response Element (BRE) (AID 2282933); conditions: HepG2 BMP response element reporter, Attagene transcription factor profiling; actives raise or lower the signal
# Summary of the method: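 Endogenous transcription factor activity read in transiently transfected HepG2 cells after 24 h chemical exposure. Bidirectional curve fitting against DMSO; readout is reporter transcript level by RT-PCR with capillary electrophoresis of labelled products.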
# [9] = biological target: Transcription factor E2F1 (Homo sapiens) (UniProt Q01094); test: ATG_E2F_CIS: Attagene CIS-FACTORIAL HepG2 Assay for human E2F Transcription Factor 1 (AID 2282935); conditions: HepG2 Attagene cis-reporter, E2F reporter RNA transcripts; actives raise or lower the signal
# Summary of the method: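 Multiplexed cis-reporter assay: HepG2, transient transfection, 24 h dosing, mRNA quantitation by labeled RT-PCR and CE.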
# [10] = ATG_E_Box_CIS: Attagene CIS-FACTORIAL HepG2 Assay for human Enhancer Box (E-box) (AID 2282936); conditions: HepG2 E-box cis-reporter transcription, actives raise or lower the signal
# Summary of the method: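 Multiplexed CIS reporter system in transiently transfected HepG2 cells measures native transcription factor activity. Reporter RNA after 24 h exposure is profiled by RT-PCR-capillary electrophoresis.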
# [11] = ATG_M_61_CIS: Attagene CIS-FACTORIAL HepG2 Assay for M61 Transcription Factor (Internal Marker) (AID 2282937); conditions: HepG2 Attagene CIS-FACTORIAL M61 internal marker reporter; actives raise or lower the signal
# Summary of the method: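 Background-control endpoint: HepG2 cells with cis-regulated reporter constructs, 24 h exposure, reporter mRNA detected via fluorescent primer extension and capillary electrophoresis; values from bidirectional fitting with DMSO baseline.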
# [12] = ATG_EGR_CIS: Attagene CIS-FACTORIAL HepG2 Assay for human Early Growth Response 1 (EGR1) (AID 2282938); conditions: HepG2 Attagene CIS-FACTORIAL EGR reporter mRNA; actives raise or lower the signal
# Summary of the method: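 Endpoint derived by bidirectional fitting versus DMSO vehicle. Method: cis-promoter reporter units transfected into HepG2, 24 h dosing, RNA isolation, RT-PCR with 6-FAM primer extension and HpaI digestion, then capillary electrophoresis fluorescence detection.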
# [13] = ATG_M_19_CIS: Attagene CIS-FACTORIAL HepG2 Assay for M19 Transcription Factor (Internal Marker) (AID 2282939); conditions: HepG2 Attagene CIS-FACTORIAL M19 internal marker reporter; actives raise or lower the signal
# Summary of the method: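 Internal marker readout, fitted in both directions against DMSO, from HepG2 cells carrying transfected cis-element reporter constructs; RT-PCR and capillary electrophoresis of reporter mRNA after 24 h exposure.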
# [14] = ATG_ERE_CIS: Attagene CIS-FACTORIAL HepG2 Assay for Estrogen Response Element (ERE) (AID 2282940); conditions: HepG2 ERE cis-reporter, Attagene RNA transcript; actives raise or lower the signal
# Summary of the method: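 After 24 h compound treatment, RNA from transfected HepG2 cells was reverse-transcribed, reporter cDNA PCR-amplified, FAM-labelled, HpaI-cut and resolved by capillary electrophoresis. ERE-driven cis reporter transcripts reflect endogenous factors; gain or loss scored against DMSO.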
# [15] = ATG_Ets_CIS: Attagene CIS-FACTORIAL HepG2 Assay for human Erythroblast Transformation Specific (ETS) (AID 2282941); conditions: HepG2 ETS cis-reporter transcription, actives raise or lower the signal
# Summary of the method: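 Steps: transfect HepG2 with multiple reporter units; treat compound 24 h; isolate RNA, DNase-treat, reverse-transcribe; PCR-amplify, label with 6-FAM, digest with HpaI; separate by capillary electrophoresis. Activity fitted both directions versus DMSO.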
# [16] = biological target: Hepatocyte nuclear factor 3-beta (Homo sapiens) (UniProt Q9Y261); test: ATG_FoxA2_CIS: Attagene CIS-FACTORIAL HepG2 Assay for human Forkhead box A2 (FOXA2) (AID 2282942); conditions: HepG2 cis-reporter transcription factor activity, 24 h; actives raise or lower the signal
# Summary of the method: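 Measured: reporter mRNA induction or loss in HepG2 transiently carrying multiple cis-regulated reporter units, 24 h after dosing. Quantified by RT-PCR plus capillary electrophoresis, normalised to DMSO.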
# [17] = ATG_FoxO_CIS: Attagene CIS-FACTORIAL HepG2 Assay for human Forkhead box O (FoxO) (AID 2282943); conditions: HepG2 Attagene cis-reporter, FoxO element, mRNA; actives raise or lower the signal
# Summary of the method: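 HepG2 cells transiently transfected with cis-promoter-driven multiple reporter transcription units; 24 h after chemical dosing, reporter mRNA quantified by RT-PCR, fluorescent primer extension, HpaI digestion and capillary electrophoresis. Bidirectional fitting versus DMSO baseline.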
# [18] = ATG_GATA_CIS: Attagene CIS-FACTORIAL HepG2 Assay for human GATA Binding Protein (AID 2282944); conditions: HepG2 GATA cis-element reporter, Attagene multiplex mRNA; actives raise or lower the signal
# Summary of the method: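 Reporter transcripts from a GATA cis-regulated unit, among multiplexed reporters in transfected HepG2 cells, were measured by RT-PCR with capillary electrophoresis after 24 h dosing. Induction or loss scored relative to DMSO.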
# [19] = biological target: Aryl hydrocarbon receptor (Homo sapiens) (UniProt P35869); test: ATG_Ahr_CIS: Attagene CIS-FACTORIAL HepG2 Assay for human Aryl Hydrocarbon Receptor (Ahr) (AID 2282930); conditions: HepG2 AhR cis-factorial reporter transcription; actives raise or lower the signal
# Summary of the method: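 HepG2 cells transiently transfected with cis-element-driven multiplexed reporter transcription units; endogenous transcription factor activity measured as reporter mRNA 24 h after dosing. RT-PCR, 6-FAM labelling, HpaI digestion, capillary electrophoresis; bidirectional fitting versus DMSO baseline.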
# [20] = biological target: Retinoic acid receptor alpha (Homo sapiens) (UniProt P10276); test: ATG_DR5_RAR_CIS: Attagene CIS-FACTORIAL HepG2 Assay for human Retinoic Acid Receptor Alpha (RARE), DR5 submotif (AID 2282934); conditions: HepG2 Attagene cis-factorial RARE DR5 reporter, mRNA; actives raise or lower the signal;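 as to AC50: reporter responds to endogenous RAR alpha beta and gamma in HepG2 not RARA alone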
# Summary of the method: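 HepG2 cells transiently transfected with multiplexed reporter units under cis (DR5 RARE) promoters, so endogenous transcription factor activity is measured. After 24 h compound exposure, reporter mRNA is quantified by RT-PCR with fluorescent labelling and capillary electrophoresis; bidirectional fitting versus DMSO.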
# CCAAT/enhancer-binding protein beta (Homo sapiens), sequence (P17676 whole entry, looked up): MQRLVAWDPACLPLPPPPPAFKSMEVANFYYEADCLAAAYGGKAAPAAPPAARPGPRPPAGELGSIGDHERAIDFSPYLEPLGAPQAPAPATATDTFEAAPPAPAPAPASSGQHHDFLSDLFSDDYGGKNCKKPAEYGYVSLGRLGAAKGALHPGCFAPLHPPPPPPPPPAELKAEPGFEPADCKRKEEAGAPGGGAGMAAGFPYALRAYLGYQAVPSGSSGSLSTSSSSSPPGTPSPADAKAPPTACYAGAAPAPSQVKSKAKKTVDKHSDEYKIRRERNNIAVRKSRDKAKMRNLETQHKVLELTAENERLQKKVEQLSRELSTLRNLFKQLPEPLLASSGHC
# Transcription factor E2F1 (Homo sapiens), sequence (Q01094 whole entry, looked up): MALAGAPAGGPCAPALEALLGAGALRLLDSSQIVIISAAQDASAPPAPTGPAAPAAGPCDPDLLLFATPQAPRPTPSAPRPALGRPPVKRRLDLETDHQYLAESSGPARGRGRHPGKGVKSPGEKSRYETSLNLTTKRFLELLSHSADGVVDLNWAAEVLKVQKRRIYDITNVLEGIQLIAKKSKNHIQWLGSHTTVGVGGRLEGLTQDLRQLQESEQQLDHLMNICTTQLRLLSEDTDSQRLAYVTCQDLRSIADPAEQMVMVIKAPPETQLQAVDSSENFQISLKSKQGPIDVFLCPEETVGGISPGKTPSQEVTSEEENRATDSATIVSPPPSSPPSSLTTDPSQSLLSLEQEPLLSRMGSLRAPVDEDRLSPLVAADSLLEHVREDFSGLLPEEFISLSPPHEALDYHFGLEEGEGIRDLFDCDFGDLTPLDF
# Hepatocyte nuclear factor 3-beta (Homo sapiens), sequence (Q9Y261 whole entry, looked up): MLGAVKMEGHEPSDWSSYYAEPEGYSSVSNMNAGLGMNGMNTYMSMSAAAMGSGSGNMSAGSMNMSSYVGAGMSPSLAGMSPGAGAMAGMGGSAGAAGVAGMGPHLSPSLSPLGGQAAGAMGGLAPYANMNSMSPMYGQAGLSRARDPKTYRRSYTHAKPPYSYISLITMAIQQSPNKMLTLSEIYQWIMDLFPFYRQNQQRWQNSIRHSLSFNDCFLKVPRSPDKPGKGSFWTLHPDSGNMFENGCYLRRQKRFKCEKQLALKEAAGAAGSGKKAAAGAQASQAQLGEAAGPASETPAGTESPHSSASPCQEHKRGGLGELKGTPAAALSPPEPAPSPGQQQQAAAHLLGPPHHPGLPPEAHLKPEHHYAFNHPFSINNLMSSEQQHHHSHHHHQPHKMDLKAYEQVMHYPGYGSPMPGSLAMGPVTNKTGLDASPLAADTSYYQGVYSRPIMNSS
# Aryl hydrocarbon receptor (Homo sapiens), sequence (P35869 whole entry, looked up): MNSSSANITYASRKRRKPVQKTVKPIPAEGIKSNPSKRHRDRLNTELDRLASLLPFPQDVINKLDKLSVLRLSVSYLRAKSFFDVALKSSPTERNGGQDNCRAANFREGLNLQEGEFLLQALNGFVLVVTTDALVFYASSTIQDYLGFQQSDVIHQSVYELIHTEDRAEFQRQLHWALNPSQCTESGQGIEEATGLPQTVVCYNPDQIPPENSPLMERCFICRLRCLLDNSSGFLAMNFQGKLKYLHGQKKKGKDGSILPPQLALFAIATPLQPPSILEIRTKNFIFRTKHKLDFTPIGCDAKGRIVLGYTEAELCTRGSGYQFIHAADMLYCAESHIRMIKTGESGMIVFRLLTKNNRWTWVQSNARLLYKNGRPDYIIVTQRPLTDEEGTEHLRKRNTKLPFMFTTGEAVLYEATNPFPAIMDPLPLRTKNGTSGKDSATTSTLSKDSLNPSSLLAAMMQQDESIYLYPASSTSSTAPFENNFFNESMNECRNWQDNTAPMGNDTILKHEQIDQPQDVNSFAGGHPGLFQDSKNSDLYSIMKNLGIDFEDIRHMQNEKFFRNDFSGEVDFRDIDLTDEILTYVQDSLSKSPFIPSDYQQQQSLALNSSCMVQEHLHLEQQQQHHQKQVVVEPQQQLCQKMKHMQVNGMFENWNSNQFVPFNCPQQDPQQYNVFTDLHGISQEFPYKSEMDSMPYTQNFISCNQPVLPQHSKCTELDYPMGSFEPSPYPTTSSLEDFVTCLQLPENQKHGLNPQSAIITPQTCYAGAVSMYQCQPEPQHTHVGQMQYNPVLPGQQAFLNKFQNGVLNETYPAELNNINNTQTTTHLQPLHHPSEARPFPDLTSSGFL
# Retinoic acid receptor alpha (Homo sapiens), sequence (P10276 whole entry, looked up): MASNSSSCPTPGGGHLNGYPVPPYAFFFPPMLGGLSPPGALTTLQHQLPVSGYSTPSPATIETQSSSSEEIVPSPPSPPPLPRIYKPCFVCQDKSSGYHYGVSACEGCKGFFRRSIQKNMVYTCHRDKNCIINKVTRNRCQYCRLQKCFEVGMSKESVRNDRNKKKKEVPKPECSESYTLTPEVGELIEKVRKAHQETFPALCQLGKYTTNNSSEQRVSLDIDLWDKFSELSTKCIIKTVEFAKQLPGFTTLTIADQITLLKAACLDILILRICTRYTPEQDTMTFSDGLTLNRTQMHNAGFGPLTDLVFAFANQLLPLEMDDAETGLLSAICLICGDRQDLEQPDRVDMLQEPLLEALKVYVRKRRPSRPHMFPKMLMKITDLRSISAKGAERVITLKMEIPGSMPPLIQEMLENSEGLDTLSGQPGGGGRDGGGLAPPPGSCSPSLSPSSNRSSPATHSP
structure (smiles),measurement,setting,value
CCOC(N)=O,outcome,[1],inactive
same,outcome,[2],inactive
same,outcome,[3],inactive
same,outcome,[4],inactive
same,outcome,[5],inactive
same,outcome,[6],inactive
same,outcome,[7],inactive
same,outcome,[8],inactive
same,outcome,[9],inactive
same,outcome,[10],inactive
same,outcome,[11],inactive
same,outcome,[12],inactive
same,outcome,[13],inactive
same,outcome,[14],inactive
same,outcome,[15],inactive
same,outcome,[16],inactive
same,outcome,[17],inactive
same,outcome,[18],inactive
COc1cc(C(C)C)c2c(c1)S(=O)(=O)N(COc1cc(=O)n3cccc(OCCN4CCCCC4)c3n1)C2=O,outcome,[1],inactive
same,AC50,[2],3.96 µM (active)
same,AC50,[4],2.2 µM (active)
same,AC50,[5],0.643 µM (active)
same,outcome,[19],inactive
same,AC50,[6],2.24 µM (active)
same,outcome,[7],inactive
same,outcome,[8],inactive
same,AC50,[20],0.812 µM (active)
same,outcome,[9],inactive
same,outcome,[10],inactive
same,AC50,[11],12.3 µM (active)
same,AC50,[12],2.75 µM (active)
same,outcome,[13],inactive
same,outcome,[14],inactive
same,AC50,[15],2.02 µM (active)
same,outcome,[16],inactive
same,outcome,[17],inactive
same,AC50,[18],14.1 µM (active)
Cc1ccc(S(=O)(=O)NC(=O)NN2CCCCCC2)cc1,outcome,[1],inactive
same,outcome,[2],inactive
same,outcome,[4],inactive
same,outcome,[5],inactive
same,outcome,[19],inactive
same,outcome,[6],inactive
same,outcome,[7],inactive
same,outcome,[8],inactive
same,outcome,[20],inactive
same,outcome,[9],inactive
same,outcome,[10],inactive
same,outcome,[11],inactive
same,outcome,[13],inactive
same,outcome,[14],inactive
same,outcome,[15],inactive
same,outcome,[16],inactive
same,outcome,[17],inactive
same,outcome,[18],inactive
NC(N)=O,outcome,[1],inactive
same,outcome,[2],inactive
same,outcome,[3],inactive
same,outcome,[4],inactive
same,outcome,[5],inactive
same,outcome,[6],inactive
same,outcome,[7],inactive
same,outcome,[8],inactive
same,outcome,[9],inactive
same,outcome,[10],inactive
same,outcome,[11],inactive
same,outcome,[12],inactive
same,outcome,[13],inactive
same,outcome,[14],inactive
same,outcome,[15],inactive
same,outcome,[16],inactive
same,outcome,[17],inactive
same,outcome,[18],inactive
CCCCCCCCN(C)C,outcome,[1],inactive
same,outcome,[2],inactive
same,outcome,[3],inactive
same,outcome,[4],inactive
same,outcome,[5],inactive
same,outcome,[6],inactive
same,outcome,[7],inactive
same,outcome,[8],inactive
same,outcome,[20],inactive
same,outcome,[9],inactive
same,outcome,[10],inactive
same,outcome,[11],inactive
same,outcome,[13],inactive
same,outcome,[14],inactive
same,outcome,[15],inactive
same,outcome,[16],inactive
same,outcome,[17],inactive
same,outcome,[18],inactive
c1ccc(C(O[C@@H]2CCCN(CCc3ccc4c(c3)OCO4)C2)c2ccccc2)cc1,outcome,[1],inactive
same,outcome,[2],inactive
same,AC50,[4],50.8 µM (active)
same,AC50,[5],47.4 µM (active)
same,AC50,[19],18.1 µM (active)
same,AC50,[6],52.1 µM (active)
same,outcome,[7],inactive
same,AC50,[8],33 µM (active)
same,outcome,[9],inactive
same,outcome,[10],inactive
same,outcome,[11],inactive
same,AC50,[12],33 µM (active)
same,outcome,[13],inactive
same,AC50,[14],13.8 µM (active)
same,outcome,[15],inactive
same,outcome,[16],inactive
same,outcome,[17],inactive
same,outcome,[18],inactive
NC(=O)N1c2ccccc2C=Cc2ccccc21,outcome,[1],inactive
same,outcome,[2],inactive
same,outcome,[4],inactive
same,outcome,[5],inactive
same,outcome,[19],inactive
same,outcome,[6],inactive
same,outcome,[7],inactive
same,outcome,[8],inactive
same,outcome,[20],inactive
same,outcome,[9],inactive
same,outcome,[10],inactive
same,outcome,[11],inactive
same,outcome,[12],inactive
same,outcome,[13],inactive
same,AC50,[14],49.9 µM (active)
same,outcome,[15],inactive
same,outcome,[16],inactive
same,outcome,[17],inactive
same,outcome,[18],inactive
